Results on 222 sequences are retold here after article PMC12135187, “A role for pH dynamics regulating transcription factor DNA-binding selectivity”.

Over roughly 1,100 sequences, “relative enrichment” has its median near 0.38; the highest 2% begin near 0.66. The entries come from a sample that favours the highest values as a whole.

This experiment deals with T1, FOXC2 DBD WT (UniProt Q99958 72-172).
T1 sequence: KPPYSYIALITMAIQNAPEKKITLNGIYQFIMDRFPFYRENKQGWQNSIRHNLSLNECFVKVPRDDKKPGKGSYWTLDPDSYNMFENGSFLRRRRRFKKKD
Briefly: SELEX-seq (GST pull-down, four rounds, 16-nt random library); pH 7.0; 20 mM HEPES, 140 mM KCl, 0.05 mM TCEP-HCl, pH 7.0, room temperature, 30 min; 2.5 uM GST-FOXC2 DBD, 0.25 uM DNA library; high values mean tight binding. The settings on record: protein: recombinant; tags: N-terminal GST (pGEX-6P-2); dsDNA, one strand shown. In outline: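 GST-tagged FOXC2 DNA-binding domain (E. coli-expressed, glutathione-purified) was incubated with a DNA library carrying a 16 bp randomized region, at 0.25 μM DNA and 2.5 μM protein, for 30 min at RT in 20 mM HEPES, 140 mM KCl, 0.05 mM TCEP–HCl, pH 7. Complexes were captured on glutathione Sepharose beads, washed, heat-eluted and PCR-amplified over four rounds. Initial and selected libraries were Illumina MiniSeq sequenced. Relative enrichment came from the Bioconductor SELEX R package.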
For the sequence TAATGA, the binding signal was found to be 0.31 relative enrichment. The value for CCTCTA was 0.483 relative enrichment; that for ATGTTA was 0.428 relative enrichment; that for CAAGCA was 0.489 relative enrichment.

As for ACAATA, the binding signal turned out to be 0.351 relative enrichment. The same measure for ACGACT: 0.561 relative enrichment. The same measure for AATAAG: 0.686 relative enrichment. The same measure for ATACTC: 0.432 relative enrichment; for CCCATT: 0.378 relative enrichment; for ATATTA: 0.266 relative enrichment.

As for CAATTC, the binding signal turned out to be 0.306 relative enrichment. Take AATCGC: the binding signal was found to be 0.406 relative enrichment. Regarding TCATCT, the binding signal was 0.546 relative enrichment. TACACC: the binding signal worked out at 0.418 relative enrichment. Regarding ACATCG, the binding signal was found to be 0.521 relative enrichment.

As for CTCTTA, the binding signal turned out to be 0.325 relative enrichment. In the case of CCCTTG, the binding signal is 0.444 relative enrichment.

As to ATAAGG, the binding signal was 0.316 relative enrichment.

Regarding AGCGTA, the binding signal turned out to be 0.542 relative enrichment. CATAAC: the binding signal was 0.226 relative enrichment. The value for CTTACA was 0.35 relative enrichment; that for AACCAC was 0.351 relative enrichment. The same measure for TTACAA: 0.36 relative enrichment; for CCTCAT: 0.455 relative enrichment.

For the sequence AACGTT, the binding signal turned out to be 0.324 relative enrichment. The same measure for AAGCAG: 0.486 relative enrichment. The value for CAAATA was 0.707 relative enrichment. The same measure for CCACTG: 0.649 relative enrichment; for TATAAA: 0.283 relative enrichment.

With ACACGG, the binding signal amounted to 0.442 relative enrichment.

Regarding ACGATA, the binding signal was 0.322 relative enrichment. Take ATTAAA: the binding signal worked out at 0.406 relative enrichment.

Turning to ATCTTG, the binding signal was determined as 0.318 relative enrichment. On to TACCTC, for which the binding signal was determined as 0.625 relative enrichment. The value for GACACA was 0.296 relative enrichment; that for AAGCTA was 0.297 relative enrichment. The same measure for GCCATA: 0.387 relative enrichment. With ACCCTT, the binding signal came out at 0.488 relative enrichment.

On to TACTTC, for which the binding signal is 0.678 relative enrichment. The same measure for CAATGC: 0.376 relative enrichment; for CAACCA: 0.261 relative enrichment; for CTGCAT: 0.524 relative enrichment. For the sequence CTTAAC, the binding signal was determined as 0.232 relative enrichment. As for GAAACA, the binding signal was found to be 0.347 relative enrichment. Regarding ATAGCA, the binding signal was found to be 0.284 relative enrichment. The value for GTAAAC was 0.561 relative enrichment; that for CATCTC was 0.642 relative enrichment; that for AATGAT was 0.314 relative enrichment. The same measure for TAGTCA: 0.442 relative enrichment; for ACGAAA: 0.388 relative enrichment; for ATCTAG: 0.559 relative enrichment. On to CACTTC, for which the binding signal came out at 0.726 relative enrichment. As to ACTTCA, the binding signal is 0.453 relative enrichment.

Take ACTCGT: the binding signal stood at 0.431 relative enrichment.

Consider AAATAT, for which the binding signal stood at 0.435 relative enrichment.

For ATGTTC, the binding signal was 0.304 relative enrichment. The value for AAACGA was 0.433 relative enrichment. Take TTCCTA: the binding signal was determined as 0.364 relative enrichment.

With ATAAGA, the binding signal was determined as 0.307 relative enrichment. The same measure for AATACT: 0.328 relative enrichment.

For ACAAGA, the binding signal was found to be 0.322 relative enrichment.

TACGTA: the binding signal worked out at 0.539 relative enrichment. The same measure for ACTTGA: 0.341 relative enrichment; for AAACCG: 0.336 relative enrichment. The value for AAAGTG was 0.343 relative enrichment; that for CTCTTT was 0.469 relative enrichment. As to CATAAA, the binding signal amounted to 0.596 relative enrichment.

Consider CTCTTC, for which the binding signal is 0.799 relative enrichment. The same measure for GTTCGT: 0.328 relative enrichment; for CAACGC: 0.322 relative enrichment; for CATCGC: 0.711 relative enrichment. Consider CATGCA, for which the binding signal turned out to be 0.513 relative enrichment.

In the case of TGACAA, the binding signal was determined as 0.337 relative enrichment. The same measure for AAAGCA: 0.341 relative enrichment; for AAATTC: 0.343 relative enrichment; for ACTTCT: 0.502 relative enrichment.

For TTTCCC, the binding signal was 0.38 relative enrichment. The same measure for AACGAA: 0.281 relative enrichment. The same measure for AACGTC: 0.372 relative enrichment; for TCCTAT: 0.313 relative enrichment. The same measure for CTTAAG: 0.341 relative enrichment; for CATCGT: 0.553 relative enrichment; for AATAAA: 0.839 relative enrichment.

As to AGTCAT, the binding signal came out at 0.491 relative enrichment. The value for CTACAC was 0.417 relative enrichment; that for ACACGT was 0.335 relative enrichment; that for AGCCTA was 0.371 relative enrichment. The same measure for ATAGAA: 0.4 relative enrichment.

For TTCTCT, the binding signal stood at 0.453 relative enrichment. The same measure for ATAAAA: 0.231 relative enrichment; for AGGTTG: 0.313 relative enrichment; for TCTCTA: 0.45 relative enrichment. Consider CATCCA, for which the binding signal was determined as 0.528 relative enrichment. In the case of CATACG, the binding signal is 0.448 relative enrichment. The same measure for ACCATG: 0.559 relative enrichment.

As to CTTCAT, the binding signal turned out to be 0.554 relative enrichment.

For the sequence ACCCAT, the binding signal is 0.43 relative enrichment.

Consider TCAACT, for which the binding signal was 0.324 relative enrichment. The value for ACTACA was 0.297 relative enrichment; that for AAAGTT was 0.3 relative enrichment; that for CACCTG was 0.535 relative enrichment.

Consider GCTCAA, for which the binding signal amounted to 0.305 relative enrichment. The value for AAAACA was 0.264 relative enrichment. The value for ACCTTA was 0.322 relative enrichment; that for CCCTGT was 0.366 relative enrichment. The value for CTCATT was 0.311 relative enrichment; that for TGCAAA was 0.311 relative enrichment; that for AAATGG was 0.353 relative enrichment.

For AACAAT, the binding signal is 0.374 relative enrichment. The same measure for ACTTGC: 0.489 relative enrichment; for ATAAAC: 1 relative enrichment; for AGGATA: 0.311 relative enrichment. In the case of CACGTA, the binding signal came out at 0.469 relative enrichment. The value for CAAATG was 0.327 relative enrichment; that for AGAATG was 0.543 relative enrichment; that for ATTGCC was 0.483 relative enrichment. The value for ATACGC was 0.457 relative enrichment; that for GTCTTA was 0.348 relative enrichment; that for TTCTAC was 0.528 relative enrichment. The same measure for ATAGTC: 0.461 relative enrichment. For the sequence CTTATC, the binding signal was found to be 0.378 relative enrichment. The same measure for CTATCA: 0.419 relative enrichment; for GTGTCA: 0.372 relative enrichment; for GATAAA: 0.326 relative enrichment.

In the case of AGTACT, the binding signal was 0.668 relative enrichment. The same measure for TAAACA: 0.701 relative enrichment. The value for AGTCTA was 0.54 relative enrichment; that for CAATGG was 0.433 relative enrichment. Regarding ATCTTA, the binding signal is 0.332 relative enrichment. As for CTGTTA, the binding signal amounted to 0.238 relative enrichment. For TCTAAC, the binding signal is 0.304 relative enrichment.

Turning to TCCAAA, the binding signal is 0.348 relative enrichment.

On to TAATAA, for which the binding signal came to 0.399 relative enrichment. The value for AAGCTC was 0.44 relative enrichment; that for GCTACA was 0.348 relative enrichment; that for CAAACA was 0.57 relative enrichment. With ATCTTC, the binding signal worked out at 0.665 relative enrichment.

For CACTTA, the binding signal was determined as 0.321 relative enrichment. As for AATTCA, the binding signal is 0.336 relative enrichment. The value for ACCACT was 0.588 relative enrichment; that for CATAAG was 0.406 relative enrichment; that for TCACAA was 0.332 relative enrichment.

As to TACGTC, the binding signal is 0.674 relative enrichment. Take ATGCTA: the binding signal came out at 0.343 relative enrichment. The value for TCTGTG was 0.32 relative enrichment; that for TATGAA was 0.387 relative enrichment; that for CCATTA was 0.286 relative enrichment. The value for CTCTTG was 0.394 relative enrichment; that for TAAATA was 0.726 relative enrichment. ATTAGG: the binding signal amounted to 0.356 relative enrichment. The same measure for CATCCC: 0.704 relative enrichment. The same measure for AGTTTA: 0.403 relative enrichment; for TTCTTC: 0.673 relative enrichment. Consider TCTTTC, for which the binding signal was determined as 0.55 relative enrichment. The value for ACAGAG was 0.418 relative enrichment. Consider ATCTCT, for which the binding signal came to 0.485 relative enrichment.

As for CAGTAA, the binding signal came out at 0.415 relative enrichment.

ATTTGG: the binding signal came to 0.408 relative enrichment. The same measure for TCTTCT: 0.66 relative enrichment. The same measure for CCTTCT: 0.774 relative enrichment; for CCGTTG: 0.343 relative enrichment; for CAATAA: 0.513 relative enrichment. Consider AGATTA, for which the binding signal is 0.329 relative enrichment.

On to TGTCAA, for which the binding signal is 0.457 relative enrichment. The value for ATAAGC was 0.803 relative enrichment; that for TACCCT was 0.504 relative enrichment; that for TTCACT was 0.426 relative enrichment. Turning to AAATAA, the binding signal amounted to 0.891 relative enrichment.

On to ACTAAT, for which the binding signal came out at 0.328 relative enrichment. The value for AAAATA was 0.439 relative enrichment; that for AAACCC was 0.354 relative enrichment; that for ATTTAC was 0.56 relative enrichment. On to ATCAAT, for which the binding signal was 0.463 relative enrichment. The value for AGTACA was 0.385 relative enrichment; that for AATAAT was 0.309 relative enrichment. The value for CAAATC was 0.3 relative enrichment; that for ACATTA was 0.277 relative enrichment. The same measure for TGGTAA: 0.428 relative enrichment. AATTCC: the binding signal is 0.366 relative enrichment. The same measure for ATATGC: 0.286 relative enrichment; for AATTAG: 0.241 relative enrichment. As to AACAGG, the binding signal came out at 0.325 relative enrichment. The same measure for AACTAT: 0.324 relative enrichment; for ATCCAT: 0.477 relative enrichment. The same measure for ACTCTC: 0.499 relative enrichment; for CAGACT: 0.612 relative enrichment.

As to CATCCT, the binding signal stood at 0.605 relative enrichment. The value for TAGACA was 0.44 relative enrichment; that for GCAACA was 0.23 relative enrichment. Turning to CGTCAT, the binding signal turned out to be 0.583 relative enrichment. The value for TACGAA was 0.468 relative enrichment; that for ACATGT was 0.276 relative enrichment. Take AAATCC: the binding signal is 0.354 relative enrichment. The value for CCTGTG was 0.491 relative enrichment; that for CTTTGA was 0.338 relative enrichment; that for AATCGT was 0.337 relative enrichment. The same measure for GAAAAA: 0.304 relative enrichment; for ACACGA: 0.377 relative enrichment. Take GATCTA: the binding signal worked out at 0.537 relative enrichment. The same measure for GGTTTA: 0.395 relative enrichment; for TGAACA: 0.291 relative enrichment. The value for CACTGC was 0.574 relative enrichment; that for TAAGCA was 0.814 relative enrichment; that for TATACA was 0.505 relative enrichment. The same measure for ACTGCT: 0.412 relative enrichment.

CACCTC: the binding signal came out at 0.731 relative enrichment.

Turning to TACTCC, the binding signal amounted to 0.566 relative enrichment.

Take ACTTCC: the binding signal was determined as 0.677 relative enrichment. With CTTCGT, the binding signal was determined as 0.674 relative enrichment.

On to GAGTAA, for which the binding signal is 0.439 relative enrichment. The same measure for TACCCA: 0.526 relative enrichment.

GACTTA: the binding signal was 0.52 relative enrichment. The same measure for CTACAA: 0.352 relative enrichment; for AACTAC: 0.312 relative enrichment. The value for AAAGAT was 0.356 relative enrichment; that for GCCAAT was 0.341 relative enrichment. The value for AACTTC was 0.432 relative enrichment.

With TCATTC, the binding signal is 0.646 relative enrichment. With AACTCA, the binding signal came to 0.249 relative enrichment. The value for GATCTT was 0.497 relative enrichment; that for TCAATC was 0.416 relative enrichment. The same measure for GAAATA: 0.451 relative enrichment.
